This passage reports inhibition results from PubChem BioAssay AID588335 (The Scripps Research Institute Molecular Screening Center, 2011).

About 4,500 (1.2%) of roughly 360,000 compounds were called active. No stated cut-off is given here; in the data, active means inhibition above about 30%; inactive means the rest. The full list was thinned out, with actives kept by preference.

The nature of the assay: inhibition of GDH and TPI enzymes – biochemical, absorbance, full deck, artefact control for M. tuberculosis FBA inhibitor project, primary screen (AID 588335).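 Further: 0% = DMSO wells and 100% = wells lacking the enzyme.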 The note with it: GDH-TPI coupled enzyme counterscreen, NADH absorbance; at 4.8 µM; active compounds read high. Background: A counterscreen serves to expose hits that act by an unwanted route or on another target.
The inhibition is the relative decrease from the control value, in per cent. As to `COc1cccc(-c2sc3ccc(OC)cc3c2-c2ccc(OCCN3CCCCC3)cc2)c1`, the inhibition is 0.91% (inactive). Regarding `COc1ccc(C(=O)Nc2ccc(C3(C#N)CCCC3)cc2)cc1OC`, the inhibition is 9.36% (inactive). Turning to `CCc1ccc(Nc2ncc3c(n2)CC(c2ccco2)CC3=O)cc1` (stereo not drawn), the inhibition is 37.7% (active). As to `CC(C)(C)CC(C)(C)NCC(O)COCCOc1ccc(Br)cc1` (stereo not drawn), the inhibition is -7.87% (inactive).

Regarding `Cc1cccc(S(=O)(=O)N2CN(CC3CCCO3)c3nc4ccccc4nc32)c1` (stereo not drawn), the inhibition was 11.8% (inactive).

For the compound `Cc1ccc(N=C2NC(=O)c3cccc([N+](=O)[O-])c32)cc1`, the inhibition was 13.5% (inactive).

In the case of `Cc1c(NS(=O)(=O)c2cccc(C(=O)Nc3ccc(SC(F)F)cc3)c2)c(=O)n(-c2ccccc2)n1C`, the inhibition is 0.43% (inactive). As for `O=c1cc(N2CCCCC2)c(-c2ccccc2)nn1Cc1cccc(F)c1`, the inhibition is 10.7% (inactive). In the case of `Cc1ccc(NC(=O)/C(=C\c2ccccc2)NC(=O)c2ccco2)cc1`, the inhibition is 21.3% (inactive). As for `CCC(C)[C@H](NC(=O)N1c2ccccc2NC(=O)[C@@H]1C(C)C)C(=O)N[C@@H](Cc1ccccc1)C(=O)O` (stereo partly drawn), the inhibition is 10.8% (inactive). As for `Cc1ccc(OCCCC(=O)Nc2ccc(N3CCOCC3)cc2)cc1`, the inhibition is -5.32% (inactive). Next, `CC(C)OC(=O)c1ccc(COc2ccc3ccc(=O)oc3c2)o1`: 6.9% (inactive); `Cc1ccc2cc(/C=N/NC(=O)[C@@H]3CCCN3)c(Cl)nc2c1`: 33.2% (active). On to `CC1(C)CC(=O)c2sc(N)nc2C1`, for which the inhibition was 20.2% (inactive). For the compound `COc1ccc(N2CCN(C(=O)CNS(=O)(=O)c3ccc(C)c(C)c3)CC2)cc1`, the inhibition was 10.1% (inactive). As to `CCOC(=O)c1cc(S(=O)(=O)NCCc2ccc(OC)c(OC)c2)cn1C`, the inhibition is 1.68% (inactive). Turning to `COc1ccc(/C=N/Nc2nc(-c3ccc(C)cc3)c(C#N)c(=O)[nH]2)cc1`, the inhibition was 10% (inactive). With `COc1cc(/C=C(\C#N)c2nc3ccccc3[nH]2)ccc1O`, the inhibition was 31.3% (active). For `CCc1nc2cccnc2n1-c1ccc(C(=O)O)cc1`, the inhibition was 0.86% (inactive). As for `COc1ccccc1C1=CC(=O)CCC1`, the inhibition was 10.9% (inactive).

As to `CCOc1cc(/C=N/NC(=O)c2ccncc2)cc(Br)c1O`, the inhibition was 0% (inactive). Turning to `Cc1ccc(C(=O)NNc2ncnc3ccccc23)cc1`, the inhibition is 43.8% (active). `O=C1NC(c2ccccc2)=NC1(Nc1ccccn1)C(F)(F)F` (stereo not drawn): the inhibition was -8.86% (inactive).

Take `COCOc1cc(O)c(C(=O)/C=C/c2ccc(OCOC)c(OCOC)c2)c(OCOC)c1`: the inhibition is 6.25% (inactive). Next, `O=C(/C=C/Nc1ccccc1)c1cnc(-c2ccccc2)s1`: 3.77% (inactive); `COc1ccc(C2=Nn3c(nnc3-c3ccccc3OC)SC2)cc1OC1CCCC1`: 31.1% (active).

Consider `CCCSC1=C(C#N)C(c2ccccc2C)C(C(=O)OC)C(=O)N1` (stereo not drawn), for which the inhibition was 3.67% (inactive).

Regarding `O=C(Nc1cc(C(F)(F)F)ccc1Cl)c1cc2nc3c(c(C(F)(F)F)n2n1)CCCC3`, the inhibition is -11.5% (inactive). Take `O=C(NCCc1ccccn1)c1cc(-c2ccc(Cl)cc2)nc2ccccc12`: the inhibition is 19.5% (inactive). Consider `CN(C)Cc1ccc(F)cc1Sc1cc(Cl)ccc1Cl`, for which the inhibition is 6.23% (inactive).

`O=C1N=C(N2CCOCC2)S/C1=C\C=C/c1ccccc1`: the inhibition was 31.1% (active). For `Cn1cnnc1Sc1ccc(S(C)(=O)=O)cc1[N+](=O)[O-]` the value was 13% (inactive); for `CCCn1c(C(=O)c2ccccc2OC)nc2ccccc21`, 8.57% (inactive). For the compound `COc1ccc(C#Cc2c(-c3ccc(OC)cc3)oc3ccc(-c4ccc5c(c4)OCO5)cc23)cc1`, the inhibition is 5.83% (inactive).

With `CCCN(CC(=O)NC(=O)NC1CCCCC1)CC(=O)Nc1cc(Cl)ccc1Cl`, the inhibition is -7.58% (inactive). In the case of `CC/C(=N\NC(=O)c1ccccc1Cl)c1ccc(Br)s1`, the inhibition is 16.7% (inactive). As for `O=C(N/N=C/c1ccoc1)c1ccc(Cl)cc1Cl`, the inhibition was -4.38% (inactive).

As for `CCCCOc1ccc(Cl)cc1CSc1nncn1N`, the inhibition was -8.67% (inactive). Regarding `O=C(CSc1nnc(-c2cccnc2)n1Cc1ccco1)c1ccc(Cl)c(Cl)c1`, the inhibition is -5.03% (inactive). Consider `COc1cc2cc(C(=O)N/N=C/c3cccc(OC)c3OC)[nH]c2cc1OC`, for which the inhibition was 53.6% (active). In the case of `COc1cccc2[nH]c(C(=O)NCCc3ccccc3)cc12`, the inhibition is 2.15% (inactive). Next, `N#CCC(=O)N/N=C/c1ccc(SCC(=O)Nc2ccccc2)o1`: 15.4% (inactive). Next, `c1ccc2[nH]c(-c3nc4ccccc4[nH]3)nc2c1`: 36.1% (active). For the compound `Cn1c(=O)cc(OCC(=O)N2CCN(c3ccccc3F)CC2)c2ccccc21`, the inhibition was 2.59% (inactive). Next, `CCOc1ccc(-n2c(SCC(=O)Nc3ccc(OC)cc3)nc3sc4c(c3c2=O)CCN(C)C4)cc1`: 19.9% (inactive); `O=C(CNC(=O)c1ccccc1Br)NNC(=O)c1cccs1`: -3.45% (inactive); `COc1ccc(Nc2cc(Sc3ccc(OC)cc3)ncn2)cc1`: -3.81% (inactive). For `COc1cccc(C(=O)Nc2nnc(S(=O)(=O)N3CCCCC3)s2)c1` the value was 40.7% (active); for `Cc1ccc(C)c(N2CCN(C(=O)CCc3nc(-c4cccc(C(F)(F)F)c4)no3)CC2)c1`, 0% (inactive). As for `CC(c1ccco1)N(C(=O)c1ccc(S(=O)(=O)N2CCCCC2)cc1)c1ccccn1` (stereo not drawn), the inhibition was 3.73% (inactive). Take `COc1ccc(OC)c(NC(=O)C2(C)CCN2C(=O)Cc2ccccc2)c1` (stereo not drawn): the inhibition is 7.08% (inactive). Next, `CCCCOc1ccc(N(CC(=O)NCC2CCCO2)C(=O)CCC(=O)Nc2cc(C)ccn2)cc1` (stereo not drawn): 12.4% (inactive); `NC(=O)Cn1cc(/C=N\NS(=O)(=O)c2ccccc2)c2ccccc21`: 8.87% (inactive). With `COc1ccc2[nH]c(C(=O)N/N=C/c3cc(OC)c(OC)c(OC)c3)cc2c1`, the inhibition was 63% (active). With `COc1ccc(-c2cc(C(=O)NC(Cc3c[nH]c4ccccc34)C(=O)O)c(C)o2)cc1OC` (stereo not drawn), the inhibition is 1.44% (inactive). Next, `CCOC(=O)c1sc(=S)n(-c2cccc(OC)c2)c1N`: 33.3% (active); `COc1cc(/C=N/NC(=O)c2cccnc2)ccc1OC(=O)c1cccc(Br)c1`: 7.96% (inactive); `Cc1ccc(C(=O)Nc2c(C#N)c(C)c(C)n2Cc2ccccc2)cc1`: -3.02% (inactive).
